The values below come from the supplement of paper PMC9177965.

Several values for one entry are separate records, joined by “and”; a condition that tells them apart may be missing. Equal entries are not always repeated.

Experiment [1] has as its system HT29 RNF43 G659fs (RNF43 659mut, CRISPR-edited). The experiment can be described thus: cell viability activity relative to DMSO (negative = inhibition); higher = more viable cells (less growth inhibition). To be noted: 5 µM; 96 h. As to the method: (§1)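 Broad Repurposing Library primary screen at a single dose of 5 uM. HT29 sg-Ctrl and HT29 RNF43 G659fs CRISPR-edited isogenic cells were seeded at 2500 cells/well in 384-well plates in duplicate and treated for 96 h. Viability was read by CellTiter-Glo and reported as % activity relative to DMSO, with MG132 as the positive control (negative = growth inhibition).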

For experiment [2], the system named is HT29 sg-Ctrl (RNF43 wildtype). The experiment is described as above. The following applies: 5 µM; 96 h. As to the method: as §1

Take `OCc1ccc(-c2ccc(-c3ccc(CO)s3)o2)s1`: the cell viability activity in experiment [1] is -51.5%; in experiment [2], -42.8%.
For the molecule `CC[C@H](CO)Nc1nc(NCc2ccc(-c3ccccn3)cc2)c2ncn(C(C)C)c2n1`, the cell viability activity in experiment [1] is -92%; in experiment [2], -92.1%.
For `CS(=O)(=O)N1CCN(Cc2cc3nc(-c4cccc5[nH]ncc45)nc(N4CCOCC4)c3s2)CC1`, in that order: -62.8% and -51.8%.
For `Cc1[nH]nc2ccc(-c3cncc(OC[C@@H](N)Cc4ccccc4)c3)cc12`, in that order: -89.5% and -90.7%.
In the same order, the values of `C[C@H]1[C@@H](O)O[C@@H]2O[C@@]3(C)CC[C@H]4[C@H](C)CC[C@@H]1[C@@]24OO3` are -30.9% and -30%.
Take `Cc1c(C(=O)N2CCOc3ccc(-c4ccc(N)nc4)cc3C2)ccc(S(C)(=O)=O)c1F`: the results for the cell viability activity in experiment [1] and in experiment [2] were -41.2% and -32.1%, respectively.
Turning to `CC(C)c1ccc(NC(=O)Cn2cnc3c2c(=O)n(C)c(=O)n3C)cc1`, the cell viability activity in experiment [1] was -55.3%; in experiment [2], -23.8%.
For `NC(=S)N/N=C/c1ncccc1N`, in that order: -58.9% and -69.1%.
Take `CC(C)(C#N)c1ccc(N2C(=O)OCc3cnc4ccc(-c5cnc6ccccc6c5)cc4c32)cc1`: the cell viability activity in experiment [1] was -30.7%; in experiment [2], -20%.
In the same order, the values of `CCCC[C@H](NC(C)=O)C(=O)N[C@H]1CC(=O)NCCCC[C@@H](C(=O)O)NC(=O)[C@H](Cc2c[nH]c3ccccc23)NC(=O)[C@H](CCCNC(=N)N)NC(=O)[C@@H](Cc2ccccc2)NC(=O)[C@H](Cc2c[nH]cn2)NC1=O` are -42.1% and -7.64%.
In the same order, the values of `O=C1C(Cl)=C(NCCN2CCOCC2)C(=O)c2ncccc21` are -46.3% and -94.7%.
In the same order, the values of `CC(C)C[C@H](NC(=O)[C@H](Cc1ccccc1)NC(=O)c1cnccn1)B(O)O` are -94.1% and -94.6%.
As to `CCCCCCCCCCCCCCC[C@@H](O)[C@@H](N)CO`, the cell viability activity in experiment [1] is -36.8%; in experiment [2], -43.8%.
Consider `CN1c2ccccc2C(=O)N2CCc3c([nH]c4ccccc34)[C@@H]21`, for which the cell viability activity was -24.8% in experiment [1] and -3.62% in experiment [2].
For `C=CCCCCCCCCC(=O)O`, in that order: -66.5% and -72%.
Take `O=C(O)C[C@H](O)C[C@H](O)/C=C/c1c(C2CC2)nc2ccccc2c1-c1ccc(F)cc1`: the cell viability activity in experiment [1] is -25.1%; in experiment [2] it was -8.8%.
For `C=C1C(=O)CC2CC3OC3(C)CCC3OC3(C)C[C@H](OC(C)=O)C1C2(C)C` (some centres undefined), in that order: -28.6% and -25.5%.
As to `Cc1cc(Nc2ncc(Cl)c(Nc3ccccc3S(=O)(=O)C(C)C)n2)c(OC(C)C)cc1C1CCNCC1`, the cell viability activity in experiment [1] was -97.2%; in experiment [2], -95%.
Regarding `CC(C)(C)CC(C)(C)c1ccc(OCCOCC[N+](C)(C)Cc2ccccc2)cc1`, the cell viability activity in experiment [1] is -98.5%; in experiment [2] it was -97.2%.
As to `CN(C)C(=O)[C@H](O)[C@H](Cc1ccccc1)NC(=O)c1cc2cc(Cl)ccc2[nH]1`, the cell viability activity in experiment [1] is -26.8%; in experiment [2] it was 7.41%.
Take `CC(=O)[C@]1(O)Cc2c(O)c3c(c(O)c2[C@@H](O[C@H]2C[C@H](N)[C@H](O)[C@H](C)O2)C1)C(=O)c1ccccc1C3=O`: the cell viability activity was -97.8% and -97.3% in experiment [1]; -93% and -97.3% in experiment [2].
Take `COc1ccc(-c2ccc3c(N4CCOC[C@@H]4C)nc(N4CCOC[C@@H]4C)nc3n2)cc1CO`: the cell viability activity is -71.9% in experiment [1] and -55.9% in experiment [2].
In the same order, the values of `CCCCc1ccc2[nH]c(NC(=O)OC)nc2c1` are -66.1% and -76.7%.
In the same order, the values of `CC(C)(C)c1cc(NC(=O)Nc2ccc(-c3cn4c(n3)sc3cc(OCCN5CCOCC5)ccc34)cc2)no1` are -46.2% and -40.7%.
In the same order, the values of `Nc1ccc(-c2cccc3c(=O)cc(N4CCOCC4)oc23)cc1` are -64.9% and -76.6%.
Take `CCCCCCCCCCCCCCCC[N+](C)(C)C`: the cell viability activity in experiment [1] is -84.6%; in experiment [2] it was -74.2%.
As to `Clc1ccc(NN=C(c2ccccc2)c2ccccn2)nc1`, the figures for the cell viability activity in experiment [1] and in experiment [2] were -70.7% and -65.6%, respectively.
Turning to `Clc1ccc(Cn2c(CN3CCCC3)nc3ccccc32)cc1`, the cell viability activity is -32.7% in experiment [1] and 11.6% in experiment [2].
In the case of `COc1cc(N2CCC(N3CCN(C)CC3)CC2)ccc1Nc1ncnc(Nc2ccccc2S(=O)(=O)C(C)C)n1`, the cell viability activity in experiment [1] was -33.3%; in experiment [2] it was -27.7%.
Take `Nc1nccc2c1ncn2[C@@H]1C=C(CO)[C@@H](O)[C@H]1O`: the results for the cell viability activity in experiment [1] and in experiment [2] were -41.6% and -40.1%, respectively.
In the same order, the values of `CC(C)N1CCN(c2ccc(OC[C@@H]3CO[C@@](Cn4cncn4)(c4ccc(Cl)cc4Cl)O3)cc2)CC1` are -68% and -76%.
In the same order, the values of `COc1cc(N2CCC(N3CCN(C)CC3)CC2)ccc1Nc1ncc(Cl)c(Nc2ccccc2S(=O)(=O)C(C)C)n1` are -53.9% and -66.5%.
Take `Oc1ccc(CC2NCCc3cc(O)c(O)cc32)cc1` (centres undefined): the cell viability activity in experiment [1] is -63.7%; in experiment [2] it was -66.3%.
In the same order, the values of `CON(C)C(=O)N1N=C(c2cc(F)ccc2F)S[C@@]1(CCCN)c1ccccc1` are -73.8% and -69.7%.
For `COC(=O)N[C@@H](C)CNc1nccc(-c2cn(C(C)C)nc2-c2cc(Cl)cc(NS(C)(=O)=O)c2F)n1`, in that order: -69.5% and -72.4%.
In the same order, the values of `CC(C)(C)c1ccc(S(=O)(=O)/C=C/C#N)cc1` are -80.4% and -95.4%.
For `CC[C@]1(O)C[C@H]2CN(CCc3c([nH]c4ccccc34)[C@@](C(=O)OC)(c3cc4c(cc3OC)N(C=O)[C@H]3[C@@](O)(C(=O)OC)[C@H](OC(C)=O)[C@]5(CC)C=CCN6CC[C@]43[C@@H]65)C2)C1`, the cell viability activity in experiment [1] was -28.3%; in experiment [2] it was -54.5%.
